From PubChem BioAssay (NCATS)
Results filed as inconclusive are left out. Calls of active or inactive are those of the source. Unless noted, calls follow the shape of the dose curve; as a rule, active = well fitted curve in the direction sought with a large enough effect; inconclusive = small, poorly fitted or top-dose-only effect, or another doubt; inactive = no such curve, though single readings can be large; an effect the other way counts as inactive or inconclusive.

How the values were obtained:
[1] = qHTS profiling of the MIPE4 collection as inhibitors of Plasmodium falciparum (3D7) proliferation (AID 743344; call rule not given here;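 also: scaled between DMSO vehicle wells and 0.29 µM artemisinin as full inhibition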); conditions: P. falciparum 3D7 in erythrocytes, SYBR Green DNA fluorescence, 72 h; at 28.5 µM unless noted
How it was run: (§1)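 Parasite DNA was quantified by SYBR Green I fluorescence (ex 485, em 535 nm) after overnight lysis in saponin/Triton buffer at room temperature. Cultures at 0.3% parasitemia and 2.5% hematocrit were first exposed to compound for 72 h at 37 C; signals were normalised to artemisinin (0.29 uM) and vehicle wells.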

[2] = qHTS profiling of the MIPE4 collection as inhibitors of Plasmodium falciparum (DD2) proliferation (Rep 2) (AID 743346; call rule not given here); conditions: P. falciparum Dd2 in erythrocytes, SYBR Green DNA, 72 h; at 28.5 µM unless noted
How it was run: as §1

[3] = qHTS profiling of the MIPE4 collection as inhibitors of Plasmodium falciparum (HB3) proliferation (AID 743347; call rule not given here;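 also: plate controls were DMSO vehicle wells for no effect and artemisinin wells for full effect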); conditions: P. falciparum HB3 in erythrocytes, SYBR Green DNA, 72 h; at 28.5 µM unless noted
How it was run: as §1

[4] = High-throughput drug toxicity screening in the BPDCN cell line Gen2.2 (AID 1224824; call rule not given here;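 also: cells exposed to compounds for 48 h before reading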); conditions: Gen2.2 BPDCN cells; at 45.8 µM (top of the series) unless noted
How it was run: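 CellTiter-Glo luminescence after 48 h compound exposure of Gen2.2 cells; percent activity set with DMSO as 100% and bortezomib (9.2 uM final) as 0%. Cells seeded at 500 per well, RPMI + 10% FBS, 37 °C.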

[5] = High-throughput drug toxicity screening in the BPDCN cell line Cal-1 (AID 1224825; call rule not given here); conditions: Cal-1 BPDCN cell viability, qHTS; at 45.8 µM (top of the series) unless noted
How it was run: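 CellTiter-Glo luminescence after 48 h compound exposure; percent activity scaled with DMSO as 100% and bortezomib (9.2 uM final) as 0%. Cal-1 cells seeded at 500/well in RPMI, 10% FBS, no phenol red.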

[6] = qHTS assay for measurement of the activity of small molecule inhibitors on Zika virus induced Caspase-3 activity in human iPSC derived neural progenitor cells (hNPCs) (AID 1224857); also: % of control where 0% means no effect; nearly all actives have a fitted effect of over 65% in size
How it was run: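 After overnight (16–20 h) culture at 350 cells/well, hNPCs get compound, then ZIKV 2 FFU/cell one hour later. Six hours on, Caspase-Glo 3/7 is added and luminescence measured.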

[7] = qHTS assay for measurement of the activity of small molecule inhibitors on Zika virus induced Caspase-3 activity in human astrocytoma cells (AID 1224859);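 also: plate controls were ZIKV-infected untreated cells for no effect and uninfected cells for full effect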
How it was run: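 Inhibition of Zika-induced caspase-3/7 activity: SNB-19 cells, 1 h compound pretreatment, ZIKV 2 FFU/cell for 6 h at 37 C, Caspase-Glo luminescence read-out.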

[8] = qHTS Screen of the MIPE 4.0 Collection Against Ewings Sarcoma (RDES) (AID 1259252); also: nearly all actives have a fitted effect of over 35% in size; also: potency is read from the fitted curve at half-maximal effect
How it was run: (§2)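 Viability screen: 48 h incubation at 37C, 95% humidity, 5% CO2 with serially titrated compound, followed by CellTiter-Glo readout.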

[9] = qHTS Screen of the MIPE 4.0 Collection Against Ewings Sarcoma (TC71) (AID 1259253); also: nearly all actives have a fitted effect of over 40% in size; also: potency is read from the fitted curve at half-maximal effect
How it was run: as §2

[10] = qHTS Screen of the MIPE 4.0 Collection Against Ewings Sarcoma (EW8) (AID 1259255); also: nearly all actives have a fitted effect of over 35% in size; also: potency is read from the fitted curve at half-maximal effect;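 as to viability: 100% = DMSO-treated cells and 0% = medium-only wells without cells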
How it was run: as §2

[11] = qHTS Screen of the MIPE 4.0 Collection Against Ewings Sarcoma (TC32) (AID 1259256);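 also: 100% = DMSO-treated cells and 0% = medium-only wells without cells; nearly all actives have a fitted effect of over 45% in size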
How it was run: as §2

[12] = qHTS assay to identify small molecule inhibitors of chordoma cells - UCH-2 (AID 1259356); also: % is scaled to controls: 0 for no effect and ±100 for the full control effect
[13] = qHTS profiling for inhibitors of Plasmodium falciparum (DD2) proliferation (AID 743323; call rule not given here); conditions: lower = more inhibition; at 28.7 µM (top of the series) unless noted
How it was run: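 SYBR Green fluorescence (ex 485, em 535 nm) of lysed cultures gives parasite DNA content; wells normalized to artemisinin (0.29 uM) and DMSO controls. Infected red cells: 0.3% parasitemia, 2.5% hematocrit, 72 h, 37 C.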

[14] = qHTS profiling for inhibitors of Plasmodium falciparum (HB3) proliferation (AID 743324); conditions: Plasmodium falciparum HB3 blood-stage proliferation; at 28.7 µM (top of the series) unless noted;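 also: 100% = DMSO vehicle wells and 0% = artemisinin-treated control wells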
How it was run: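 SYBR Green fluorescence (485 ex/535 em) of lysed cultures, incubated overnight at room temperature in the dark, quantifies parasite DNA. Infected erythrocytes at 0.3% parasitemia and 2.5% hematocrit were exposed 72 h; values normalized to DMSO and 0.29 uM artemisinin controls.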

[15] = qHTS profiling of the MIPE4 collection as inhibitors of Plasmodium falciparum (DD2) proliferation (AID 743345; call rule not given here); conditions: P. falciparum Dd2 in erythrocytes, SYBR Green DNA, 72 h; at 28.5 µM unless noted
How it was run: as §1

[16] = qHTS assay to identify small molecule inhibitors of chordoma cells - UCH-1 (AID 1259355); also: % is scaled to controls: 0 for no effect and ±100 for the full control effect; nearly all actives have a fitted effect of over 55% in size
How it was run: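 Screening used approved and investigational drugs in 15-point titration against 800 seeded cells per well. A fixed combination of auranofin with camptothecin, doxorubicin, rubitecan and topotecan followed compound addition, and growth was scored by CellTiter-Glo after 48hr.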

Row | SMILES | parasite growth, % of DMSO control [1] [%] | parasite growth, % of control (lower = inhibition) [2] [%] | growth, % of control [3] [%] | cell viability, % of control (lower = more cytotoxic) [4] [%] | viability (% of control) [5] [%] | Potency [6] | Potency [7] | Potency [8] | Potency [9] | Potency [10] | Potency [11] | outcome [12] | activity, percent of control [13] | remaining proliferation (% of control), lower = more inhibition [14] | parasite growth remaining, % of DMSO control (lower = more inhibition) [15] [%] | outcome [16]
1 | C#CCN(C)CC1=Cc2ccccc2Oc2ccccc21 | 51.9 | 63.1 | 25.1 | 124 | 98 | inactive | inactive | inactive | inactive | inactive |  |  |  |  |  | 
2 | CN1CCN(c2ncc(-c3cc(Cl)cc(Cl)c3Cl)c(N)n2)CC1 |  |  |  | 54.8 | 22.1 | inactive | inactive | inactive | 16.6 µM (active) | inactive | inactive |  |  |  |  | 
3 | COc1cc2nc(-c3cc(F)ccc3O)nc(N[C@@H]3CNC[C@@H]3C(C)(C)O)c2cc1OC | 6.37 | 8.84 | 3.61 | 4.14 | 5.24 | inactive | inactive | 23.5 µM (active) | 20.9 µM (active) | 23.5 µM (active) |  |  |  |  |  | 
4 | NC(=O)c1ncn([C@@H]2O[C@H](CO)[C@@H](O)[C@@H]2O)n1 |  |  |  | 109 | 73.5 | inactive | inactive | inactive | inactive | inactive | inactive |  |  |  |  | 
5 | COc1ccc(-c2nc3ccc(C4=NNC(=O)CC4C)cc3[nH]2)cc1 (stereo not given) |  |  |  | 263 | 107 | inactive | inactive | inactive | inactive | inactive |  | inactive |  |  |  | 
6 | COc1cc([C@@H]2c3cc4c(cc3[C@@H](O[C@@H]3O[C@@H]5CO[C@@H](C)O[C@@H]5[C@H](O)[C@@H]3O)[C@H]3COC(=O)[C@H]23)OCO4)cc(OC)c1O | 10.3 | 140 | 4.48 | 57.1 | 8.03 | inactive | inactive | 1.05 µM (active) | 0.59 µM (active) | 0.148 µM (active) | inactive |  | 47.3% [at 9.63 µM] | 11.4% [at 9.63 µM] |  | 
7 | Cc1cc2nc3c(=O)[nH]c(=O)nc-3n(CC(O)C(O)C(O)CO)c2cc1C (stereo not given) | 21.3 | 22.3 | 17.8 | 77.3 | 101 | inactive | inactive | inactive | 26.4 µM (active) | inactive |  |  |  |  | 57.4 | inactive
8 | CC1(C)[C@H]2CC[C@]3(C)[C@@H](C(=O)C=C4[C@@H]5C[C@@](C)(C(=O)O)CC[C@]5(C)CC[C@]43C)[C@@]2(C)CC[C@@H]1O | 93.2 | 84.9 | 87.6 | 139 | 111 | inactive | inactive | inactive | inactive | inactive |  |  |  |  | 98.1 | 
9 | C=C1c2cccc(O)c2C(O)=C2C(=O)[C@@]3(O)C(O)=C(C(N)=O)C(=O)[C@@H](N(C)C)[C@@H]3[C@@H](O)[C@H]12 | 23.7 | 24.1 | 15.6 | 88.8 | 94.6 | inactive | inactive | 20.9 µM (active) | 20.9 µM (active) | 23.5 µM (active) |  |  |  |  |  | 
